From PMC5540273 (PLoS ONE, 2017)

Tests used:
Conditions in all cases: concentration: 1 μM, replicates: in singlicate; n = 1
TAOK3 = system: TAOK3
TBK1 = system: TBK1
TEC = system: TEC
TESK1 = system: TESK1
TGFBR1 = system: TGFBR1
TGFBR2 = system: TGFBR2
TIE1 = system: TIE1
TIE2 = system: T1, TIE2
T1 construct: gene TEK

TLK1 = system: TLK1
TLK2 = system: TLK2
TNIK = system: TNIK
TNK1 = system: TNK1
TNK2 = system: TNK2
TNNI3K = system: TNNI3K
TRKA = system: T2, TRKA
T2 construct: gene NTRK1

TRKB = system: TRKB
TRKC = system: T3, TRKC
T3 construct: gene NTRK3

TRPM6 = system: TRPM6
TSSK1B = system: TSSK1B
TSSK3 = system: TSSK3
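Also: KINOMEscan kinase panel screen.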

Compound	%Inh (TAOK3)	%Inh (TBK1)	%Inh (TEC)	%Inh (TESK1)	%Inh (TGFBR1)	%Inh (TGFBR2)	%Inh (TIE1)	%Inh (TIE2)	%Inh (TLK1)	%Inh (TLK2)	%Inh (TNIK)	%Inh (TNK1)	%Inh (TNK2)	%Inh (TNNI3K)	%Inh (TRKA)	%Inh (TRKB)	%Inh (TRKC)	%Inh (TRPM6)	%Inh (TSSK1B)	%Inh (TSSK3)
COc1cc(Nc2nccc(N3CCC(NC(=O)Nc4cc(C)ccc4C)C3)n2)cc(OC)c1OC (stereo not drawn) [GSK1379762]	0%	18%	14%	0%	8%	0%	49%	2%	0%	0%	0%	14%	15%	0%	18%	0%	20%	0%	7%	21%
Cc1c(Cn2ccn3c(=O)cc(N4CCOCC4)nc23)cccc1C(F)(F)F [GSK2289044]	0%	7%	0%	17%	0%	0%	10%	0%	0%	0%	3%	0%	6%	2%	1%	0%	0%	12%	12%	6%
CC(=O)Nc1nc2cnc(Nc3cc(NC(=O)c4cccc(CCC#N)c4)ccc3C)nc2s1	0%	24%	10%	0%	0%	0%	0%	0%	0%	7%	7%	0%	9%	7%	0%	6%	5%	3%	2%	0%
Cc1cccc(-c2nc(Nc3ccc4[nH]ncc4c3)c3ccccc3n2)n1 [GW857175]	19%	35%	3%	5%		0%	17%	49%	23%	0%	4%	0%	10%	0%	52%	12%	17%	19%	72%	51%
Cc1cccc(-c2nc(Nc3cccc(C(N)=O)c3)c3ccccc3n2)n1 [GW876019]	0%	40%	2%	0%		15%	0%	41%	0%	4%	2%	5%	15%	0%	0%	0%	0%	0%	10%	0%
Cl.O=C(Nc1cccc(-c2nn3ncccc3c2-c2ccnc(Nc3cccnc3)n2)c1)c1c(F)cccc1F [GSK312879]	7%	0%	13%	0%	0%	0%	34%	1%	0%	0%	1%	49%	13%	0%	0%	30%	7%	28%	27%	9%
CC(C)(C)c1ccc(C(=O)Nc2cn3cc(Cl)ccc3n2)cc1	0%	0%	0%	0%	0%	0%	0%	13%	23%	0%	4%	30%	2%	0%	0%	0%	0%	0%	0%	0%
